Experimental data taken from PubChem BioAssay (NCATS).
Where “and” joins values, the source holds several entries; their conditions need not be identical. Identical values can stand only once. Inconclusive results are not listed. A structure can be active in one record and inactive in another. Calls of active or inactive are those of the source. Calls come from the whole dose curve; as a rule, active = well fitted activation curve with a large enough effect; inconclusive = small, poorly fitted or top-dose-only effect; inactive = no such curve, though single readings can be large or run the other way.

Target: Arylsulfatase A (Homo sapiens) (UniProt P15289)
Assay: qHTS screen for enhancers of Arylsulfatase A (ASA1): LOPAC Validation Assay (AID 720538); for activity change, positive = activation: 0% is about no effect
Conditions: ASA enzyme activity, LOPAC qHTS enhancer assay; series mostly up to 57.5 µM; activity change, positive = activation: at the top concentration
Text: Lysosomal storage diseases (LSDs) are caused by genetic mutations in genes encoding proteins important for normal lysosomal function. In affected patients, symptoms are usually not manifested unless the mutations result in more than 90% reduction of enzymatic activity of a specific lysosomal enzyme. […] Small molecules could function as enzyme enhancement agents by binding to and stabilizing mutant misfolded proteins in the endoplasmic reticulum (ER), allowing them to evade the ER associated degradation (ERAD), and eventually reach the lysosome. Moreover, small molecules is hypothesized to be able to enhance the residual activity of deficient lysosomal enzyme by either interacting directly with the mutant enzyme or indirectly by acting in different cellular pathways; resulting to increased levels of the mutant and partially functional protein in the lysosomal compartment.
A cell based assay in 1536 well plate format was developed to evaluate activity of the lysosomal sulfatase ASA1 enzyme. ASA1 is deficient in metachromatic leukodystrophy (MLD), an LSD characterized by progressive neurodegeneration for which specific treatment is not available. Compounds that are active may therefore have some therapeutic application for this disease. This assay was used to validate the ASA1 qHTS using the Sigma LOPAC library. In this assay increase in signal = enhanced ASA1 activity. Activation is the desired outcome for this assay.
NIH Chemical Genomics Center [NCGC]
NIH Molecular Libraries Probe Centers Network [MLPCN]
Assay Submitter (PI): Gustavo Maegawa, Johns Hopkins University School of Medicine
[2] Gieselmann V, et al. Acta Paediatr Suppl. 2008; 97: 15-21
Four microliter (~8,000 cells/well) of SV40-transformed skin fibroblasts from an MLD patient (ASA-I179S) were seeded into a 1,536 solid white plate. Cells were left to adhere for 6 hrs, followed by addition of 23 nL of compounds. Cells were incubated with compounds for 48h at 37 degree C and 5% CO2. Four microliter of 1 mM pNCS substrate/lysis buffer (0.5mM pNCS final concentration) was added and incubated for 14h at room temperature. To stop the reaction, […] of 5 N of NaOH (1N NaOH final concentration) was then added and fluorescence was measured using the ViewLux plate reader (Ex=525 nm; Em=598 nm).
Potency is the fitted concentration of half-maximal effect.

Sequence of Arylsulfatase A (Homo sapiens) (P15289 whole entry, looked up): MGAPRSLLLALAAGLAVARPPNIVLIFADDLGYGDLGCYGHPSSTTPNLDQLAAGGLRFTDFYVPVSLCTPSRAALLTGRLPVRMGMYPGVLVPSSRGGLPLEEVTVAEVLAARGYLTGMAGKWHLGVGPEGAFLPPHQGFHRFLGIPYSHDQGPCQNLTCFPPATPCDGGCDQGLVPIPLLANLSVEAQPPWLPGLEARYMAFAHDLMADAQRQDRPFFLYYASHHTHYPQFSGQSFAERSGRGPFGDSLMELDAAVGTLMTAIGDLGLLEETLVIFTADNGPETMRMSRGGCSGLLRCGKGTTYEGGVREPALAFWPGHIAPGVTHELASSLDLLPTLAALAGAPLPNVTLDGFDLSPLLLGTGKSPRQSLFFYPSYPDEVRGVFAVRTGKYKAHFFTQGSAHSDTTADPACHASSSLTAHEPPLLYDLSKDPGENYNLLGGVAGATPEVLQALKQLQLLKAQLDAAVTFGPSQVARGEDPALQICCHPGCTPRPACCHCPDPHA

Row | SMILES | activity change, positive = activation | outcome | Potency
1 | CCCCCCCCCCCCCCCC(=O)NCCO | -15% (inactive) |  | 
2 | N=c1c[n+](N2CCOCC2)[n-]o1 |  | inactive | 
3 | CCCn1cnc2c1c(=O)n(CCCCC(C)=O)c(=O)n2C |  | inactive; inhibitor; fitted 0.8492 uM | 
4 | Cc1cc(N)c2ccccc2[n+]1CCCCCCCCCC[n+]1c(C)cc(N)c2ccccc21 | -3.68% (inactive) |  | 
5 | C[C@]12C[C@H](O)[C@H]3[C@@H](CCC4=CC(=O)CC[C@@]43C)[C@@H]1CC[C@@H]2C(=O)CO |  | inactive | 
6 | CC1=C(/C=C/C(C)=C/C=C/C(C)=C/C(=O)O)C(C)(C)CCC1 | 3.46% (inactive) |  | 
7 | CC[C@H]1CN2CCc3cc(OC)c(OC)cc3[C@@H]2C[C@@H]1C[C@H]1NCCc2cc(OC)c(OC)cc21 | -39.6% (inactive) |  | 
8 | CC(C)NC[C@H](O)c1ccc(O)c(O)c1 |  | inactive | 
9 | CC(C)(C)[C@]1(O)CCN2C[C@H]3c4ccccc4CCc4cccc(c43)[C@@H]2C1 |  | inactive | 
10 | COc1ccc(Cl)cc1C(=O)NCCc1ccc(S(=O)(=O)NC(=O)NC2CCCCC2)cc1 | 7.33% (inactive) |  | 
11 | CN1CCN(C2Cc3ccccc3Sc3ccc(Cl)cc32)CC1 (stereo not drawn) | -17.1% (inactive) |  | 
12 | CC(CN(C)C)CN1c2ccccc2CCc2ccccc21 (stereo not drawn) | 8.26% (inactive) |  | 
13 | C[C@](N)(Cc1ccc(O)cc1)C(=O)O | 5.95% (inactive) |  | 
14 | CC1=C(CC(=O)O)c2cc(F)ccc2/C1=C\c1ccc(S(C)=O)cc1 (stereo not drawn) | -60% (inactive) |  | 
15 | COC(=O)C1=C(C)NC(C)=C(C(=O)OC)C1c1ccccc1[N+](=O)[O-] | 19.8% (inactive) |  | 
16 | CC1=C(CC(=O)O)c2cc(F)ccc2/C1=C\c1ccc(S(C)(=O)=O)cc1 | -382% (inactive) |  | 
17 | CN(C)CCCN1c2ccccc2CCc2ccccc21 |  | inactive | 

Row | SMILES | activity change, positive = activation | outcome | Potency
18 | CC(C)C(=O)c1c(C(C)C)nn2ccccc12 | 11.3% (inactive) |  | 
19 | CCN(CC)CCCC(C)Nc1c2ccc(Cl)cc2nc2ccc(OC)cc12 (stereo not drawn) | -44.5% (inactive) |  | 
20 | C=Cc1c(C)c2cc3[nH]c(cc4nc(cc5nc(cc1[nH]2)C(C)=C5CCC(=O)O)C(CCC(=O)O)=C4C)c(C)c3C=C | -1360% (inactive) |  | 
21 | CNCCCC1c2ccccc2C=Cc2ccccc21 | -0.0508% (inactive) |  | 
22 | NC(N)=NCCC[C@H](N)C(=O)O | -18.3% (inactive) |  | 
23 | CC(C(O)c1ccc(O)cc1)N1CCC(Cc2ccccc2)CC1 (stereo not drawn) | -7.19% (inactive) |  | 
24 | CC(=O)OCC(=O)[C@@]1(O)CC[C@H]2[C@@H]3CCC4=CC(=O)CC[C@]4(C)[C@H]3C(=O)C[C@@]21C | 17.1% (inactive) |  | 
25 | Nc1cc(=O)[nH]c(N)n1 | -19.2% (inactive) |  | 
26 | CN(C)CCOC(C)(c1ccccc1)c1ccccn1 (stereo not drawn) | -30.9% (inactive) |  | 
27 | OCc1cc(C(O)CNCCCCCCOCCCCc2ccccc2)ccc1O (stereo not drawn) | -5.31% (inactive) |  | 
28 | CSc1ccc2c(c1)C(N1CCN(C)CC1)Cc1ccccc1S2 (stereo not drawn) | -12.1% (inactive) |  | 
29 | CC(C)(C(=O)O)c1ccc(C(O)CCCN2CCC(C(O)(c3ccccc3)c3ccccc3)CC2)cc1 (stereo not drawn) |  | inactive; inhibitor; fitted 2.6855 uM | 
30 | CC(CN1c2ccccc2Sc2ccccc21)N(C)C (stereo not drawn) | -33.2% (inactive) |  | 
31 | OCCN1CCN(CCCN2c3ccccc3Sc3ccc(Cl)cc32)CC1 | -17.4% (inactive) |  | 
32 | CC(C)(C)c1onc(OCP(=O)(O)O)c1CC(N)C(=O)O (stereo not drawn) |  |  | inactive and 4.26 µM (active)
33 | CCN(CC)CCNC(=O)c1cc(Cl)c(N)cc1OC | 23.3% (inactive) |  | 
